The values that follow come from the supplement of paper PMC7057948, “A genome-wide approach for identification and characterisation of metabolite-inducible systems” (Nature Communications, 2020).

One assay deals with NahR/P_H16_RS08125 salicylate biosensor (pEH042). The assay can be described thus: relative induction of RFP reporter vs primary effector; higher = stronger activation. Particulars: inducer concentration 5 mM; 6 h; Cupriavidus necator H16; minimal medium + 0.4% gluconate. The protocol: (§1)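 Orthogonality screen of 21 primary inducers against 21 transcription factor/inducible promoter–mRFP biosensors in C. necator H16 in minimal medium, robotic 96-well format, 5 mM inducer, 30 °C. OD-normalised RFP fluorescence was read 6 h later and expressed as relative induction (%) = 100 × (FL compound − FL uninduced)/(FL primary inducer − FL uninduced); mean of n=4. Cognate pairs (100% by definition) omitted.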
`NCCC(=O)O` [β-alanine]: the “relative induction of RFP reporter” value turned out to be 0.0063%. As for `O=C(O)C(=O)c1ccccc1` [phenylglyoxylate], the “relative induction of RFP reporter” value stood at 0.00691%.

As to `O=C(O)CS(=O)(=O)O` [sulfonatoacetate], the “relative induction of RFP reporter” value was -0.0115%. Turning to `CC(=O)C(C)O` (stereo not drawn) [acetoin], the “relative induction of RFP reporter” value stood at 0.00159%. For the compound `N[C@@H](Cc1ccc(O)cc1)C(=O)O` [L-tyrosine], the “relative induction of RFP reporter” value came to 0.00647%.

As to `O=c1[nH]c(=O)c2nc[nH]c2[nH]1` [xanthine], the “relative induction of RFP reporter” value was 0.0144%. For `OC1OC[C@H](O)[C@H](O)[C@H]1O` (mixture of isomers) [L-arabinose], the “relative induction of RFP reporter” value is -0.0109%.

In the case of `O=C(O)C(O)C(O)C(=O)O` (stereo not drawn) [tartrate], the “relative induction of RFP reporter” value stood at 0.0221%. On to `O=C(O)c1ccccc1` [benzoate], for which the “relative induction of RFP reporter” value worked out at 0.078%. For the compound `C=C(CC(=O)O)C(=O)O` [itaconate], the “relative induction of RFP reporter” value turned out to be 0.0104%.

Turning to `O=C(O)C1CCCCC1` [cyclohexane-1-carboxylate], the “relative induction of RFP reporter” value was -0.0105%. The same measure, in the same setting: in the case of `O=C(O)c1ccc(O)c(O)c1` [3,4-dihydroxybenzoate] it was 0.0143%; in that of `O=CO` [formate], 0.0105%. On the same count and under the same terms, as for `N[C@@H](Cc1ccccc1)C(=O)O` [L-phenylalanine], the figure is 0.00484%; as for `O=C(O)CCO` [3-hydroxypropanoate], 0.0108%. For the compound `Nc1ccccc1C(=O)C[C@H](N)C(=O)O` [L-kynurenine], the “relative induction of RFP reporter” value was determined as 0.00391%. With `C=CC(=O)O` [acrylate], the “relative induction of RFP reporter” value came out at 0.00921%.

A further assay concerns OapR/P_H16_RS01330 beta-alanine biosensor (pEH147). Described as above. Conditions: inducer concentration 5 mM; 6 h; Cupriavidus necator H16; minimal medium + 0.4% gluconate. On the procedure:
as §1
In the case of `O=C(O)C(=O)c1ccccc1` [phenylglyoxylate], the “relative induction of RFP reporter” value was -1.44%. On to `O=C(O)CS(=O)(=O)O` [sulfonatoacetate], for which the “relative induction of RFP reporter” value is -0.372%. With `CC(=O)C(C)O` (stereo not drawn) [acetoin], the “relative induction of RFP reporter” value is -0.507%. Still for that read-out and setting: as for `N[C@@H](Cc1ccc(O)cc1)C(=O)O` [L-tyrosine], the figure is -1.24%; as for `O=c1[nH]c(=O)c2nc[nH]c2[nH]1` [xanthine], 1.27%; as for `OC1OC[C@H](O)[C@H](O)[C@H]1O` (mixture of isomers) [L-arabinose], -0.0273%. For the compound `O=C(O)C(O)C(O)C(=O)O` (stereo not drawn) [tartrate], the “relative induction of RFP reporter” value is -0.132%. Turning to `O=C(O)c1ccccc1` [benzoate], the “relative induction of RFP reporter” value is -0.947%. Same read-out and setting: in the case of `O=C(O)c1ccccc1O` [salicylate] it was -0.51%; in that of `C=C(CC(=O)O)C(=O)O` [itaconate], -0.257%. As to `O=C(O)C1CCCCC1` [cyclohexane-1-carboxylate], the “relative induction of RFP reporter” value was -0.348%. For `O=C(O)c1ccc(O)c(O)c1` [3,4-dihydroxybenzoate], the “relative induction of RFP reporter” value is -1.27%. As to `O=CO` [formate], the “relative induction of RFP reporter” value turned out to be 0.208%. For `N[C@@H](Cc1ccccc1)C(=O)O` [L-phenylalanine], the “relative induction of RFP reporter” value is -1.24%.

In the case of `O=C(O)CCO` [3-hydroxypropanoate], the “relative induction of RFP reporter” value came to 3.75%. On the same count and under the same terms, in the case of `Nc1ccccc1C(=O)C[C@H](N)C(=O)O` [L-kynurenine] it was 0.521%.
